PubChem BioAssay (Tox21)
Records with an inconclusive call do not appear. The source made the active and inactive calls. Unless noted, calls come from the whole dose curve; as a rule, active = well fitted curve in the direction sought with a large enough effect in the repeat runs; inconclusive = weak or mixed curves; inactive = no such curve, though single readings can be large; an effect the other way counts as inactive or inconclusive.

Columns and labels:
[1] = qHTS assay to identify small molecule agonists of the vitamin D receptor (VDR) signaling pathway - cell viability counter screen (AID 743224); note: series mostly up to about 63 µM; nearly all actives have a fitted effect of over 50% in size
Procedure, shortened: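 VDR-bla cells were preincubated 4 h at 37C/5% CO2, then exposed to compounds for 16 h. After the 2 h room-temperature bla FRET read, CellTiter-Glo was added to the same wells and luminescence read after 30 min.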

[2] = qHTS assay to identify small molecule antagonists of the vitamin D receptor (VDR) signaling pathway - cell viability counter screen (AID 743225); note: nearly all actives have a fitted effect of over 50% in size
Procedure, shortened: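 Parallel cytotoxicity test: VDR-UAS-bla HEK 293T, 3 nM (final) 1-alpha,25-dihydroxyvitamin D3 with test compound, 16 h, 37C. Endpoint is CellTiter-Glo luminescence in the same wells.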

[3] = qHTS assay to identify small molecule agonists of the NFkB signaling pathway (AID 1159509; active = well fitted curve in the direction sought with a large enough effect in the signal ratio in the repeat runs, not every such curve was filed as active; the % refers to the signal ratio; note: series mostly up to about 61 µM)
Procedure, shortened: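 After overnight attachment, reporter cells received test compounds, DMSO or positive controls and were incubated 5 hr at 37 C. FRET substrate was then added for 1.5 hr at room temperature before dual-emission fluorescence reading.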

[4] = qHTS assay to identify small molecule agonists of the NFkB signaling pathway - cell viability counter screen (AID 1159515; calls by dose curve; note: series mostly up to about 61 µM; nearly all actives have a fitted effect of over 55% in size)
Procedure, shortened: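 NFkB-bla ME-180 cells, 2,000/well, were plated overnight at 37 C, 5% CO2, then exposed to compounds in DMSO for 5 hr. After the bla FRET read, CellTiter-Glo was added to the same wells; luminescence was read after 30 min at room temperature.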

[5] = qHTS assay to identify small molecule agonists of the endoplasmic reticulum stress response signaling pathway (AID 1159516; active = well fitted activation curve with a large enough effect in the signal ratio in the repeat runs, not every such curve was filed as active; the % refers to the signal ratio)
Procedure, shortened: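 CellSensor ESRE-bla HeLa cells, carrying a beta-lactamase reporter driven by the ER stress response element, were plated overnight and exposed to compounds for 5 hr at 37 C. Reporter activity was read as FRET substrate fluorescence after 2 hr at room temperature.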

[6] = qHTS assay to identify small molecule agonists of the endoplasmic reticulum stress response signaling pathway - cell viability counter screen (AID 1159517; calls by dose curve; note: series mostly up to about 61 µM; nearly all actives have a fitted effect of over 50% in size)
Procedure, shortened: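 Cells, HeLa ESRE-bla; density, 1,500/well; dosing, 5 hr at 37 C, 5% CO2; readout, CellTiter-Glo luminescence after 30 min RT.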

[7] = qHTS assay to identify small molecule antagonists of the retinoid-related orphan receptor gamma (ROR-gamma) signaling pathway - cell viability counter screen (AID 1159520); note: nearly all actives have a fitted effect of over 50% in size; note: potency is the fitted concentration of half-maximal effect
Procedure, shortened: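 Cytotoxicity was read from cellular ATP (CellTiter-Glo luminescence) after 16 hr at 37 C with 1 uM doxycycline induction. The inducer was added 2 hr after compound transfer to Tet-on ROR gamma CHO cells.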

[8] = qHTS assay to identify small molecule agonists of the AP-1 signaling pathway - cell viability counter screen (AID 1159525; calls by dose curve; note: nearly all actives have a fitted effect of over 55% in size)
Procedure, shortened: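 Luminescent ATP readout (Cell Titer Glo, 30 min RT), normalised to DMSO and tetra n-octyl ammonium bromide controls. Cells were ME-180 AP-1-bla in 0.5% dialyzed FBS Opti-MEM, with a 5 h, 37 °C compound exposure.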

[9] = qHTS assay to identify small molecule agonists of the AP-1 signaling pathway (AID 1159526; calls by dose curve)
[10] = target: Retinoic acid receptor RXR-alpha (Homo sapiens) (UniProt P19793); test: qHTS assay to identify small molecule agonists of the RXR signaling pathway (AID 1159527; calls by dose curve; note: nearly all actives have a fitted effect of over 35% in size; note: potency is the fitted concentration of half-maximal effect)
Procedure, shortened: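 16 hr incubation of compound-treated RXR-alpha-UAS-bla HEK 293T cells (2% charcoal-stripped FBS, 37 C) preceded a 2 hr room-temperature LiveBLAzer FRET substrate step and blue/green fluorescence measurement.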

[11] = qHTS assay to identify small molecule antagonists of the retinoid acid receptor (RAR) signaling pathway - cell viability counter screen (AID 1159551); note: nearly all actives have a fitted effect of over 35% in size
Procedure, shortened: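 C3RL4 cells were seeded overnight at 37 C, then treated with compounds plus 1 uM (final) retinol for 6 h at 37 C. Viability was read as ATP by CellTiter-Glo luminescence after 30 min at room temperature.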

[12] = qHTS assay to identify small molecule agonists of the retinoic acid receptor (RAR) signaling pathway (AID 1159553); note: potency is the fitted concentration of half-maximal effect
Procedure, shortened: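 C3RL4 cells carrying a RARE luciferase reporter were plated overnight at 37 C, then exposed to compounds in DMSO for 6 hr at 37 C and 5% CO2. Luminescence was read 30 min after luciferase reagent addition at room temperature.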

[13] = qHTS assay to identify small molecule agonists of the RXR signaling pathway - cell viability counter screen (AID 1159529)
Procedure, shortened: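 In this parallel viability measure, GeneBLAzer RXR-alpha HEK 293T cells (2% charcoal-stripped FBS) were given a 5 hr preincubation, treated with compounds 16 hr at 37 C, and read by CellTiter-Glo luminescence.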

[14] = qHTS assay to identify small molecule antagonists of the retinoic acid receptor (RAR) signaling pathway (AID 1159552; note: nearly all actives have a fitted effect of over 50% in size)
Procedure, shortened: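 C3RL4 RARE-luc cells, overnight plating; retinol 1 uM final added right after compound; 6 hr 37 C; luciferase read at 30 min RT.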

Measured: Potency

Retinoic acid receptor RXR-alpha (Homo sapiens), sequence (P19793 whole entry, looked up): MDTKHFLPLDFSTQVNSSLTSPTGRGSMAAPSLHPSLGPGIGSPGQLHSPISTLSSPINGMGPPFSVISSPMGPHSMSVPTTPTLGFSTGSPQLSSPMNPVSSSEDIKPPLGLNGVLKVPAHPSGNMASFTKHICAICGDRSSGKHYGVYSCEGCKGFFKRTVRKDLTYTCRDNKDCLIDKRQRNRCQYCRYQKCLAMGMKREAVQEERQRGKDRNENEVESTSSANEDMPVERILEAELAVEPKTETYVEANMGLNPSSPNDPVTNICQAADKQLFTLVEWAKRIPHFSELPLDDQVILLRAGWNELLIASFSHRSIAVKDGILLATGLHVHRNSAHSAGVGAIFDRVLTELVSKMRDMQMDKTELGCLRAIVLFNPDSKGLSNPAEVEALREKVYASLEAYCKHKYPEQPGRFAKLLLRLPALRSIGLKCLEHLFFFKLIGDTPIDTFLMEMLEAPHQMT

CCCCN(CCCC)CCCOC(=O)c1ccc(N)cc1
not listed: [13] | [14]
inactive: all other assays above

CC(Cl)C(Cl)Cl (stereo not given)
not listed: [10] | [12] | [14]
inactive: all other assays above

O=c1[nH]c2ccc(S(=O)CCN3CCC(Cc4ccc(F)cc4)CC3)cc2o1 (stereo not given)
not listed: [10] | [14]
inactive: all other assays above

CC1=NN(c2ccc(C(=O)O)cc2)C(=O)C1
active: [12] 68.6 µM
not listed: [10]
inactive: all other assays above

CCC(C)(C)C1CCC(O)CC1 (stereo not given)
not listed: [10]
inactive: all other assays above

CC1=CC(O)CC(C)(C)C1 (stereo not given)
not listed: [10] | [14]
inactive: all other assays above

O=C(CCCCCCC(=O)Nc1ccccc1)NO
active: [7] 7.5 µM
not listed: [12] | [13] | [14]
inactive: all other assays above

CC(=O)Nc1ccc(N)cc1
not listed: [10] | [14]
inactive: all other assays above

O=C(CCCCCCCCC#CI)Oc1ccccc1
not listed: [10] | [14]
inactive: all other assays above

Cc1ccc(/C=N/n2c(-c3ccccc3)csc2=S)cc1
not listed: [10]
inactive: all other assays above

CCOC(=N)CC(=O)OCC
not listed: [10]
inactive: all other assays above

C[C@@H]1C[C@H]2[C@@H]3CCC4=CC(=O)C=C[C@]4(C)[C@@]3(F)[C@@H](O)C[C@]2(C)[C@@]1(O)C(=O)CO
not listed: [1] | [2] | [10] | [12] | [14]
inactive: all other assays above

CCOC(=O)c1ccccc1OC
not listed: [10] | [14]
inactive: all other assays above

Cc1cc(O)c2c(O)c3c(O)cccc3cc2c1
not listed: [1] | [10]
inactive: all other assays above

CCC(C(=O)OCCOCCN(CC)CC)c1ccccc1 (stereo not given)
not listed: [13]
inactive: all other assays above

Nc1ccc(S(=O)(=O)O)cc1
not listed: [10] | [14]
inactive: all other assays above

CCOC(=O)N1CCC(n2c(=O)[nH]c3cc(Cl)ccc32)CC1
not listed: [13] | [14]
inactive: all other assays above

C=CC(C)(O)CCCC(C)CCCC(C)CCCC(C)C (stereo not given)
active: [10] 6.13 µM
not listed: [11] | [14]
inactive: all other assays above

CCCCC(CC)C(=O)OCCOCCOCCOCCOC(=O)C(CC)CCCC (stereo not given)
not listed: [2] | [10]
inactive: all other assays above

CCOC(=O)[C@@H](C)Oc1ccc(Oc2nc3ccc(Cl)cc3o2)cc1
not listed: [10] | [12]
inactive: all other assays above
